The text below walks through data of PubChem BioAssay (NCI).

In this assay the test system is HL-60(TB) leukemia. As to the kind of experiment: NCI-60 one-dose screen, 48 h (100 = growth as untreated, 0 = no growth, -100 = all killed). The following applies: 10 µM unless noted.

Molecules are shown by their SMILES. This is part of a sample that, as a whole, favours compounds with a hit. Of some 83,000 tested, about 20% had one in any assay.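 The endpoint reported here, percent growth, reads 100 for growth as untreated, 0 for no net growth and -100 for all cells dead.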 Unmarked numbers belong to inactive results. The source made the active and inactive calls. Rule for the calls: active = growth percent below 10; inactive = the rest.

`C=CC(=O)Nc1cc2c(Nc3ccc(F)c(Cl)c3)ncnc2cc1C#CC(C)(C)N1CCN(C)CC1`: the growth was -47.6% (active).

Regarding `CCCCn1c(-c2cccc(OC)c2)nc2cc(OC)c(OC)cc2c1=O`, the growth was 78.3%.

Take `C1=NCCc2ccccc21`: the growth is 116%.

`O=C(Nc1cc(Cl)ccc1O)c1cccc(Nc2ccnc(C(F)(F)F)c2)c1`: the growth is -18% (active).

Turning to `CSc1ccc2c(c1)N(CCC1CCCCN1C)c1ccccc1S2` (centres undefined), the growth is 86.1%.

`CC(C)c1ccc(C(=O)OCCCl)cc1`: the growth is 85.5%.

Regarding `CC(=O)Nc1ccc(S(=O)(=O)N/N=C\c2ccc(Cl)c(Cl)c2)cc1`, the growth is 1.93% (active).

With `O=c1cc(-c2ccccc2)[nH]c2c1CCCC2`, the growth is 19.1%.

On to `CCCC/C=C/[C@@H]1C[C@H]1CCO`, for which the growth was 111%.

As to `CC(C)(C)c1ccc(OCCOC(=O)CBr)cc1`, the growth was 75.2%.

`Cc1csc(Nc2nc(-c3cccc(Br)c3)nc(C(Cl)(Cl)Cl)n2)n1`: the growth is 9.61% (active).

In the case of `Cc1nc2sc(C(=O)Nc3ccc(Cl)cc3)c(N)c2cc1C(O)c1ccccc1` (centres undefined), the growth is 2.56% (active).

As for `COc1cc(C=C2C(=O)N(C)C(=O)N(C)C2=O)cc(CN2CCCCC2)c1O`, the growth is 96.3%.

As to `COc1ccc(Nc2nc(NCc3ccccc3)c3ccccc3n2)cc1`, the growth was 89.5%.

As for `Nc1nc(N)c2c(n1)NC(c1ccc(Cl)cc1)CC(c1cccc(Nc3ccncc3)c1)=N2` (centres undefined), the growth is 39%.

For `CCN1/C(=C/C=C/c2n(-c3ccccc3)c3ccc(-c4nc5ccccc5s4)cc3[n+]2CC)N(c2ccccc2)c2ccc(-c3nc4ccccc4s3)cc21`, the growth is 6.43% (active).

Consider `O=C(Cc1ccc(NC(=O)c2cccc(Cl)c2)cc1)NCc1ccccc1`, for which the growth is -14% (active).

Take `Cc1ccc(S(=O)(=O)c2nc(-c3ccccc3)oc2SCC(N)=O)cc1`: the growth was 65.3%.

On to `CC1(C)CC(=O)C2=C(C1)Oc1nc(N)c(C#N)c(N)c1C2c1ccc(F)cc1` (centres undefined), for which the growth was 107%.

Turning to `CCC(C)N(c1ccc(Cl)cc1)c1nc(-c2ccc(Br)cc2)cs1` (centres undefined), the growth is 100%.

Take `Cc1cc(O)c2cc3c(O)c(O)ccc3cc2c1`: the growth was 82.7%.

As for `COc1ccc(C2CC(c3ccc(-c4ccccc4)cc3)=NN2c2ccc(S(N)(=O)=O)cc2)cc1` (centres undefined), the growth is 69.4%.

`CCOC(=O)c1cnn(-c2ccc(S(N)(=O)=O)cc2)c1N`: the growth is 92.9%.

`O=c1c(O)cccn1CCCNCCCN(CCCn1cccc(O)c1=O)CCCn1cccc(O)c1=O`: the growth was 120%.
